Screening results as filed in PubChem.
NIH3T3 tox – Cytotoxic Profiling in NIH 3T3 Cell Line of Diverse Libraries Using Quantitative High-Throughput Screening | AID 1345082, 2018 | Potency, µM (series often up to 96.7 µM), inactives show at the top dose activity change, negative = cytotoxicity, hits mostly inhibitors | 94,000 compounds, 4.3% hits | NIH 3T3 viability, CellTiter-Glo ATP luminescence, 48-72 h; also: nearly all actives have a fitted effect of over 55% in size
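First NIH 3T3 cells are plated at 400 cells/well; next compound is pinned in; then plates incubate 48 or 72 hr at 37 °C; finally CellTiter-Glo is added and luminescence read after 10 min.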
HEK cytotox – Cytotoxic Profiling in HEK 293 Cell Line of Diverse Libraries Using Quantitative High-Throughput Screening; HEK 293 viability, ATP luminescence (CellTiter-Glo), 48-72 h; Potency, µM (top dose mostly 115 µM), for inactives: top-dose activity change, negative = cytotoxicity, actives largely listed as inhibitors; 94,000 compounds, 6.6% hits; AID 1345083, 2018; also: nearly all actives have a fitted effect of over 60% in size
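HEK 293 seeded at 250 cells/well receive compound via pintool. After 48 or 72 hr at 37 degree Celsius, 5% CO2 and 95% humidity, CellTiter-Glo is dispensed and luminescence read following 10 min at room temperature.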
HEK293 viab – GF-AFC viability counterscreen for inhibitors of alpha-synuclein gene (SNCA) expression; HEK-293-SNCA-luc viability, GF-AFC fluorescence, 24 h; Potency, µM (top dose mostly 57.1 µM), for the others: at the highest dose activity change, negative = cytotoxicity, hits mostly cytotoxic; 150,000 compounds, 0.12% hits;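 also: 0% = DMSO-treated cells and -100% = medium-only wells without cells; nearly all actives have a fitted effect of over 30% in size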
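Cytotoxicity counterscreen: after 24 h compound treatment of genome-edited SNCA-luciferase HEK-293 cells, live-cell protease substrate GF-AFC read by fluorescence after 30 min; activity scaled between DMSO (0%) and medium-only (-100%), curves Hill-fitted.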
FLuc inh – Firefly luciferase inhibition profiling of diverse chemical library using quantitative high-throughput screening; Luciferin 4-monooxygenase (Photinus pyralis), P08659; purified P. pyralis luciferase, luminescence, biochemical; Potency, µM (top dose mostly 115 µM), actives largely listed as inhibitors; 76,000 compounds, 2.5% hits; AID 1347043, 2019; also: nearly all actives have a fitted effect of over 65% in size
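FLuc 10nM, D-luciferin 10uM, ATP 10uM, Mg acetate 10mM, Tris acetate pH 7.5, Tween/BSA; cpd qHTS; enzyme added last; CCD luminescence.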
hNpr1 antagonist – Natriuretic polypeptide receptor (hNpr1) antagonism - Primary qHTS; Atrial natriuretic peptide receptor 1 (Homo sapiens), P16066; AID 1347048, 2019; Potency, µM (series often up to 46.3 µM), inactives show top-dose activity change, negative = inhibition, most hits filed as inhibitors; HEK293 hNpr1 GloSensor cGMP, ANP-stimulated luminescence; 76,000 compounds, 1.6% hits; calls by dose curve; also: nearly all actives have a fitted effect of over 60% in size
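Compound pre-incubated 30 min at room temperature on GloSensor-loaded HEK293 cells stably carrying hNpr1 and the pGS-40F cGMP biosensor. Stimulation uses hNppA at 0.1 nM final; luminescence is taken at baseline and 20 min post-agonist.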
SNCA expr inh – Primary qHTS assay for inhibitors of alpha-synuclein gene (SNCA) expression | HEK-293 SNCA-luciferase knock-in, luminescence, 24 h | Potency, µM (highest dose often 57.2 µM), for inactives: top-dose activity change, negative = inhibition, most hits filed as inhibitors | 140,000 compounds, 0.17% hits;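 also: plate controls were DMSO cells for no effect and cell-free wells for full effect; nearly all actives have a fitted effect of over 45% in size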
An asterisk follows results filed as active; i = inactive; ? = inconclusive; / = no result given; ! = not active in a repeat; [ ] = remark or other dose. Only some compounds are listed: those with a hit (about 7.4% of all), similar ones and a draw of the others. Unless noted, calls follow the shape of the dose curve; as a rule, active = well fitted curve in the direction sought with a large enough effect; inconclusive = small, poorly fitted or top-dose-only effect, or another doubt; inactive = no such curve, though single readings can be large; an effect the other way counts as inactive or inconclusive. Unless noted, % is scaled to controls: 0 for no effect and ±100 for the full control effect; potency is read from the fitted curve at half-maximal effect.

SMILES	NIH3T3 tox	HEK cytotox	HEK293 viab	FLuc inh	hNpr1 antagonist	SNCA expr inh
CNC(=O)C1CCCN1Cc1cccc(-c2cccc(OC)c2)c1 (stereo not given)	?	?	0%	/	/	-5%
COC(=O)c1ccc2nc(CO[C@H]3CN(Cc4ccc(C(F)(F)F)cc4)C[C@H]3F)[nH]c2c1	?	50µM*	-7%	i	?	-33%
O=C(c1cc2ccccc2[nH]1)N1CCC2(CC1)CN(c1ncccn1)CC2CO (stereo not given)	?	79µM*	-16%	i	-12%	13%
COc1cc(NC(=O)c2ccc3c(c2)N(C)C2CCCCN2C3=O)cc(OC)c1OC (stereo not given)	32µM*	?	3%[12.5 µM]	i	-15%	10%
CCOC(=O)CNC(=O)N1CC2(CCCCC2)CC1COc1ccc(OC)cc1 (stereo not given)	-29%	-26%	-1%	/	/	5%
O=C(N[C@@H]1CCN(Cc2nc3c(s2)CCCC3)C[C@H]1O)c1ccccn1	-4%	4%	-4%	i	0%	-3%
Cc1ccc(C)c(-c2cc3c(=O)n(CCNC(=O)c4ccccc4)ccn3n2)c1	?	?	?	i	-13%	?
CC(=O)Nc1cccc(-c2cnc3n[nH]c(-c4ccccc4C)c3n2)c1	45µM*	71µM*	-27%[87.6 µM]	i	-23%[70.6 µM]	1%[87.6 µM]
O=C([C@@H]1CCCN1c1nccc(Nc2ccccc2Cl)n1)N1CCC(c2ccccc2)CC1	35µM*	22µM*	-4%[12.5 µM]	/	/	?
COc1cccc(NC(=O)N[C@H]2C[C@@H](c3nc(C)no3)N(C)C2)c1	-28%[174 µM]	-12%[172 µM]	5%[87.6 µM]	i	3%[70.6 µM]	-13%[87.6 µM]
OCC1(Cc2ccccc2Cl)CCN(Cc2cc3ccccc3o2)CC1	?	18µM*	?	i	?	?
COc1ccc(C2=NOC3(CCN(C(=O)c4ccc5c(c4)OCO5)C3)C2)cc1 (stereo not given)	?	?	-4%	i	-10%	24%
Cc1cc(C)c(C(=O)N2CCCC(CCc3ccccc3C)C2)c(=O)[nH]1 (stereo not given)	-14%	?	-20%	?	-1%	51%
CSc1ncc(CN2CCOC(Cc3cccc(C(F)(F)F)c3)C2)cn1 (stereo not given)	28µM*	22µM*	-12%	i	1%	-18%
CCn1cc(-c2ccc(Cl)cc2)cc1C(=O)N1CCN(C(C)C)CC1	40µM*	?	-3%	i	-9%	-16%
COc1cccc(CN2CCNc3cnc(OCc4cccnc4)cc3C2)c1	?	?	-9%[87.6 µM]	i	-24%[70.6 µM]	-2%[87.6 µM]
CC(=O)N1CC2(Cc3ccccc31)CN(C(=O)c1ccc(F)cc1)C2	-12%[138 µM]	-1%[172 µM]	11%[87.6 µM]	i	0%[70.6 µM]	56%[87.6 µM]
COc1ccccc1-c1cc(C(=O)NCc2ccccc2F)c2cnn(C)c2n1	-19%	-12%	/	/	/	/
O=C(C1CCCC1)N1CCC2(C1)C(=O)N(CCc1ccccc1)c1ccccc12 (stereo not given)	?	40µM*!	8%	i	-3%	15%
C=CCn1cc2c3c(cccc31)[C@H](CC(C)C)N[C@H](C(=O)NCc1ccc(F)cc1)C2	?	?	-7%[87.6 µM]	i	-19%[70.6 µM]	?
C[n+]1cc2c3c(ccc2c2ccc4cc5c(cc4c21)OCO5)OCO3	/	/	13µM*!	/	/	?
CS(=O)(=O)N1CCCN(Cc2cn[nH]c2C(=O)O)CC1	3%	i	2%	i	-2%	7%
Cc1cc2cc(-c3c(C)noc3C)nc(N(C)CCN(C)C)c2o1	?	100µM*	3%[87.6 µM]	i	4%[70.6 µM]	39%[87.6 µM]
COCc1nc(C2CCCN(C(=O)Nc3cccc(F)c3C)C2)no1 (stereo not given)	-22%	-21%	-2%[12.5 µM]	?	-1%	77%
Cc1cc(Cn2cc3c4c(cccc42)[C@H](CC(C)C)N[C@H](C(=O)NCc2ccco2)C3)no1	28µM*	40µM*	-19%	i	-3%	-5%
SMILES	NIH3T3 tox	HEK cytotox	HEK293 viab	FLuc inh	hNpr1 antagonist	SNCA expr inh
CCN1c2cc(C(=O)Nc3ccc(Br)cc3)ccc2C(=O)N2CCCCCC21 (stereo not given)	40µM*	?	-5%[12.5 µM]	i	-12%	-19%
Cc1ccc(N2CCC(NC(=O)c3ccc(C#N)cc3)C2=O)cc1 (stereo not given)	1%	-2%	-1%	i	2%	0%
Cn1cc(CN2C[C@@H](F)[C@@H](OCc3nc4ncccc4[nH]3)C2)c2ccccc21	?	89µM*	-10%[87.6 µM]	i	-4%[70.6 µM]	-14%[87.6 µM]
O=C1COc2ccc(OCC3CC3)nc2CN1Cc1ccc(C(F)(F)F)cc1	79µM*	79µM*	-1%[87.6 µM]	i	-9%[70.6 µM]	-13%[87.6 µM]
COC1CCN(CC2CCCCCN2C(=O)Nc2ccc3c(c2)OCCO3)CC1 (stereo not given)	-3%	2%	-19%	18µM*	0%	41%
Cc1cccc(-c2noc([C@@H]3Cc4nc[nH]c4CN3)n2)c1	-27%[230 µM]	-4%[230 µM]	2%[87.6 µM]	50µM*	-2%[70.6 µM]	?
COc1ccc(-n2nc(C3CCN([S+](=O)([O-])c4ccc(C)cc4)CC3)[nH]c2=O)cc1	1%	i	13%	i	14%	-15%
Cc1ccc(NC(=O)N2C[C@@H](F)C[C@H]2C(=O)N2CCc3ccccc3C2)cc1Cl	?	28µM*	-18%	i	-13%	?
Cc1cccc(-n2cc(CN3CCCC(C)(O)C3)c(-c3cccc(F)c3)n2)c1 (stereo not given)	89µM*	?	?	18µM*	6%	5%
Clc1cnccc1CN1CCNc2cc(-c3ccccc3)ncc2C1	?	?	-22%[87.6 µM]	28µM*	-16%[70.6 µM]	7%[87.6 µM]
O=C(NCCc1ccccc1)C1CCCN(Cc2cccc(-c3cccs3)c2)C1 (stereo not given)	?	?	-22%	/	/	-14%
O=C1COc2ccc(-c3cn[nH]c3)nc2CN1Cc1ccc(C(F)(F)F)cc1	10µM*	?	-17%[87.6 µM]	i	-16%[70.6 µM]	-5%[87.6 µM]
CCN1CCC2(CC1)Cc1ccccc1CN(S(=O)(=O)c1ccccc1)C2	32µM*	-24%	-5%	/	/	-6%
CC(C)(C)C(=O)Nc1cnc(-c2cccnc2)nc1	-23%	-9%	4%	28µM*	-10%	14%
